HSF1 inh = HSF1 inhibition; activity change, negative = inhibition, % at 7.5 µM (by protocol); NIH3T3-HGL HSE-luciferase, MG132-induced, luminescence 8 h; hits give low values; AID 2098; 300,000 tested, 0.77% active;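 active = more than half of replicate wells show activity change below -50%, luminescence cut by over half; inconclusive = some wells, but at most half, below -50%; inactive = no replicate well below -50%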;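 also: luciferase reports HSF-1 transcriptional activity via heat shock element; 0% = median of DMSO wells and -100% = zero luminescence signal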
MITF TRPM1 HTS = activators of MITF-driven TRPM1 promoter activity in SK-MEL-5 cells; SK-MEL-5 TRPM1-promoter luciferase, 24 h; % of positive control, neutral wells = 0; activation, % at 12.5 µM; 300,000 tested, 0.75% active;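 active = mean activation of at least 80% with every replicate also reaching 80%; inconclusive = mean reaches 80% but some replicate falls short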;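 also: 0% = neutral control wells and 100% = parthenolide positive control wells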
HSF-1 act = increases HSF-1 driven luciferase reporter signal; NIH3T3-HGL HSF-1 luciferase reporter, MG132, 8 h; 100% = twice DMSO control signal; activation, % at 9 µM; 300,000 tested, 1.7% active; AID 504408;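 active = mean replicate activation of at least 50% with a set share of replicates each reaching 50%; inconclusive = only one of those two conditions met; inactive = mean below 50% and too few replicates reaching it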;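 also: 0% = median of the neutral control wells and 100% = twice that signal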
Wnt act = Wnt/beta-catenin pathway activation. Wnt/beta-catenin reporter cell assay, activator, plate reader. activation, % at 9.35 µM. 300,000 tested, 1.2% active; in the data active = activation above about 30%, passing the limit was not always enough; inconclusive = no clear call, values can overlap the other calls;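 also: 0% = neutral control wells and 100% = positive control wells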
esBAF inh = SWI/SNF esBAF complex inhibition; 350,000 tested, 2% active; mouse ES cells, Bmi1-luciferase knock-in reporter, 24 h; 100% = twice the neutral-well signal; reporter increase, % at 12.5 µM; in the data active = activation above about 40%; inconclusive = no clear call, values can overlap the other calls;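 also: 0% = median of the plate's neutral control wells and 100% = double that signal; a rise in the Bmi1 reporter signal indicates esBAF inhibition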
* marks the source's active call; other numbers are inactive results; ? = inconclusive; / = no result given. Shown are actives, neighbours in structure and some others; about 3.9% of the full set was active somewhere.

SMILES	HSF1 inh	MITF TRPM1 HTS	HSF-1 act	Wnt act	esBAF inh
CC(=O)c1c(C)[nH]c(C(=O)OCC(=O)c2ccc(C)s2)c1C	/	62	/	21	56*
O=C(Nc1nnc(Cc2ccccc2F)s1)c1ccccc1Cl	-9	/	35	1	2
Cc1ccc(Sc2cnc3ccccc3n2)cc1	10	89*	36	/	66*
COc1ccc(NC(=O)N(C)C[C@H]2Oc3c(NC(=O)Nc4ccc5c(c4)OCO5)cccc3C(=O)N([C@@H](C)CO)C[C@@H]2C)cc1	/	/	/	/	-2
Cn1ccnc1SCC(=O)c1ccc2ccccc2c1	207	88*	213*	50*	/
CCCCCCC(=O)N(O)C1CC(=O)N(c2ccc(C)cc2)C1=O (centres undefined)	5	-13	-3	7	-10
CC(=O)Nc1cnc(-c2ccc3c(c2)OCO3)cn1	/	/	/	40*	19
Cc1cc(-c2nc3ncccc3o2)ccc1NC(=S)NC(=O)C(C)C	38	7	52*	/	/
CCSc1nnc(NC(=O)c2cc3c(s2)CCCC3)s1	3	105*	11	/	54*
O=C(C[C@@H]1CC[C@@H]2[C@H](COC[C@@H](O)CN2CC2CCOCC2)O1)N1CCOCC1	/	/	/	/	2
CCC(Sc1ncnc2c1nnn2-c1ccc(F)cc1)C(=O)OC (centres undefined)	113	6	103*	2	10
COc1ccccc1S(=O)(=O)Nc1ccc2c(c1)OC[C@H](C)NC[C@@H](C)[C@@H](OC)CN(C)C2=O	/	/	/	/	2
Cc1nc(CN2CCN(Cc3nc(C(c4ccccc4)c4ccccc4)no3)CC2)cs1	29	-1	69*	0	/
COc1cccc(N2CCN(S(=O)(=O)c3ccc(-c4coc(C)n4)cc3)CC2)c1	28	3	73*	-1	10
C[C@@H]1CN([C@H](C)CO)C(=O)c2cccc(NC(=O)C3CCOCC3)c2O[C@H]1CN(C)S(=O)(=O)c1ccc(F)cc1	/	/	/	/	2
COc1cccc(C#Cc2ccc3c(c2)O[C@@H](CN(C)S(=O)(=O)c2ccccc2F)[C@@H](C)CN([C@H](C)CO)S3(=O)=O)c1	/	/	/	/	-6
Cc1noc(C)c1NC(=O)Nc1ccc2c(c1)CC(=O)N([C@@H](C)CO)C[C@H](C)[C@H](CN(C)Cc1ccccc1)O2	/	/	/	/	0
O=C(Nc1ccc2c(c1)OCCO2)c1ccc(Cl)cc1Cl	32	24	?	11	-18
O=C(Nc1ccccc1)ON=C1CCCC1	1	20	15	-1	/
CCc1ccc(OCCOC(=O)Nc2ccccc2)cc1	-4	/	-7	0	-3
Cc1noc(C)c1S(=O)(=O)Nc1cccc2c1O[C@@H](CN(C)S(=O)(=O)c1cccs1)[C@@H](C)CN([C@@H](C)CO)C2=O	/	/	/	/	-5
O=C(CNC(=O)c1ccccc1Cl)OCC(=O)N1CCc2ccccc21	27	29	55*	2	24
COc1ccccc1NC(=O)CSc1c2c(nc3ccccc13)CCC2	13	-7	9	/	/
CCc1cc(C)cc(OCCNC(=O)c2cncc(Br)c2)c1	-62*	-8	-72	0	28
CC1C(=O)C(C)C(c2ccco2)NC1c1ccco1 (centres undefined)	-64*	2	-71	-4	5
SMILES	HSF1 inh	MITF TRPM1 HTS	HSF-1 act	Wnt act	esBAF inh
C[C@H](CO)N1C[C@H](C)[C@@H](CN(C)C(=O)Nc2ccc(F)cc2)OCCCC[C@H](C)Oc2ccc(NC(=O)Cc3ccccc3)cc2C1=O	/	/	/	/	-6
Cc1ccc(OCc2ccc(C(=O)NN)o2)c([N+](=O)[O-])c1	11	/	20	-1	/
COc1ccc(CN(C)C[C@@H]2Oc3ccc(NS(=O)(=O)c4cn(C)cn4)cc3C(=O)N([C@H](C)CO)C[C@H]2C)cc1	/	/	/	/	0
CC(OC(=O)CN1C(=O)c2ccccc2C1=O)C(=O)NC1CCCCC1C (centres undefined)	-75*	-3	-80	1	-6
CCOC(=O)c1sc2nc3n(c(=O)c2c1C)CCCCC3	19	?	29	/	68*
COc1ccccc1OCc1cc(-c2ccccc2)no1	28	95*	53*	/	/
COCC(=O)Nc1ccc2c(c1)[C@@H]1C[C@H](CC(=O)NCCc3ccccc3)O[C@@H](CO)[C@@H]1O2	/	/	/	/	-2
COc1cccc2cc(C(=O)N3CCc4ccccc4C3)c(=O)oc12	2	49	32	/	78*
Cc1cccc(N2C(=O)CC(NNc3nc4ccccc4s3)C2=O)c1 (centres undefined)	49	-1	109*	-4	/
